# Screening results (PubChem)
# HPGD inh – blocks human HPGD enzyme activity. P15428. purified HPGD, NADH fluorescence kinetic, PGE2 substrate. Potency, µM, usual class: inhibitors. 150,000 tested, 4.3% active. AID 894
#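 NADH formation kinetics: reaction with 30 uM PGE2 and 1 mM NAD+ (final), 20 nM enzyme, Tris-HCl pH 8 with Tween 20, after 15 min compound preincubation at room temperature. Fluorescence change, last versus first of five reads.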
# ALDH1A1 block – blocks purified human ALDH1A1 activity. Purified ALDH1A1, NADH fluorescence, propionaldehyde substrate. Potency, µM (top dose mostly 75.3 µM), most hits filed as inhibitors. 220,000 tested, 7.3% active
# Target sequence (P00352 whole entry, looked up): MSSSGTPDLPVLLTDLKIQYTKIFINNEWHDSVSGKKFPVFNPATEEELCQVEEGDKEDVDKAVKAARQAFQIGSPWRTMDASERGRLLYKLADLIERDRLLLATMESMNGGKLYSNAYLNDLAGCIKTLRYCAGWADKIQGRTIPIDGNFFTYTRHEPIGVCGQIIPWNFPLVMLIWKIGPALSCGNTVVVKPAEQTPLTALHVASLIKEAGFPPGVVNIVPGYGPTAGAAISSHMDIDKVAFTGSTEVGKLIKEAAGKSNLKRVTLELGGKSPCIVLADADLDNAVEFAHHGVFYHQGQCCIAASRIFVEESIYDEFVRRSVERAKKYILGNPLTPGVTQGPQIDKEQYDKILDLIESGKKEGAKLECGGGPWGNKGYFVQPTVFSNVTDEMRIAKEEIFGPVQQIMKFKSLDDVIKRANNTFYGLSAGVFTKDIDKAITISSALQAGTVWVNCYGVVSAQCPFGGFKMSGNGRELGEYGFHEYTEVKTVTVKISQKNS
# KDM4E inh – inhibitors of human JMJD2E histone demethylase | B2RXH2 | JMJD2E catalytic domain, FDH-coupled NADH fluorescence (FDH is formaldehyde dehydrogenase) | Potency, µM (top dose mostly 57.1 µM), actives largely listed as inhibitors | 230,000 tested, 1.6% active | AID 2147; note: nearly all actives have a fitted effect of over 50% in size
# HTT aggregate – inhibitors of mutant huntingtin aggregate formation in PC12 cells; PC12 HttQ103-GFP aggregates, Acumen cytometry, 40 h; Potency, µM (titrated, usually from 46.1 µM), usual class: inhibitors; 220,000 tested, 1.1% active; AID 1688; active = well fitted curve in the direction sought with a large enough effect; inconclusive = small, poorly fitted or top-dose-only effect, or another doubt; inactive = no such curve, though single readings can be large; an effect the other way counts as inactive or inconclusive; note: nearly all actives have a fitted effect of over 60% in size
#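 PC12 cells with ecdysone-inducible HTT exon1 Q103-GFP, induced by 100 nM tebufenozide, given compounds in a concentration series. GFP aggregates (1–25 um, 6 SD above background) counted in lysates by laser-scanning cytometry, 488 nm excitation.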
# Lamin A splicing – LMNA splicing modulation. HeLa LMNA splicing GFP/RFP minigene ratio, 48 h. Potency, µM (top dose mostly 46.1 µM), actives largely listed as inhibitors. 200,000 tested, 0.01% active. AID 1487; active = well fitted inhibition curve with a large enough effect in the signal ratio, with a control signal flat, not every such curve was filed as active; inconclusive = small, poorly fitted or top-dose-only effect, or effect the other way, or a change in a side signal; the % refers to the signal ratio
#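 S3 HeLa cells stably expressing lamin A-EGFP splicing minigene plus DsRed2, 600 cells/well, 48 h compound exposure at 37C. Laser-scanning cytometry; analysed as GFP (500-530 nm)/RFP (575-640 nm) total intensity ratio; 0.5% DMSO vehicle.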
# HTT cytoprotect – cytoprotection in Huntington HTT-Q103 PC12 cell model; 230,000 tested, 0.14% active; AID 1471; Potency, µM (doses to about 56.4 µM), actives largely listed as activators; PC12 HTT-Q103 induced, cytoprotection, ATP luminescence, 40 h; active = well fitted curve in the direction sought with a large enough effect; inconclusive = small, poorly fitted or top-dose-only effect, or another doubt; inactive = no such curve, though single readings can be large; an effect the other way counts as inactive or inconclusive; note: nearly all actives have a fitted effect of over 45% in size
#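 Stable PC12 Q103-GFP cells in serum-supplemented, phenol red-free DMEM; induction by tebufenozide at 100 nM final; compound dose series; cell viability quantified luminescently from ATP.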
# Hits are given with their value; - = inactive; ? = inconclusive; . = no result given; [ ] = another dose, or the depositor's remark. Only some compounds are listed: those with a hit (about 9.2% of all), similar ones and a draw of the others. Unless noted, calls come from the whole dose curve; as a rule, active = well fitted inhibition curve with a large enough effect (not every such curve was filed as active); inconclusive = small, poorly fitted or top-dose-only effect, or another doubt; inactive = no such curve, though single readings can be large or run the other way.
SMILES,HPGD inh,ALDH1A1 block,KDM4E inh,HTT aggregate,Lamin A splicing,HTT cytoprotect
COc1ccc(-c2cc(-c3ccc(OC)cc3)nc(-c3ccc4c(c3)NC(=O)CO4)c2)cc1,-,?,?,-,-,-
COc1cc(NC(=O)Cn2ncc(Cl)c(Cl)c2=O)c(C)cc1[N+](=O)[O-],.,2µM,-,?,?,-
Cc1c(C(=O)OCC(=O)Nc2ccc3c(c2)OCO3)cccc1[N+](=O)[O-],-,8.9µM,-,-,-,-[10 µM]
COc1ccccc1-c1cncnc1NCCNC(C)=O,.,-,.,.,-,-
CC(C)(C)Cn1nc(-c2ccc(Cl)cc2)c2c(N)ncnc21,-,-,-,.,.,-
CCOC(=O)C1C(=O)C=C(c2ccc(C)cc2)CC1c1ccco1 (stereo unspecified),-,?,-,-,-[0.0737 µM],-
O=C(O)C[C@@H]1CCCc2ccccc2[C@H]1O,.,.,.,.,.,-[1.9 µM]
COc1ccc(CCNC(=O)CC2SC(=NCCC(C)C)NC2=O)cc1OC (stereo unspecified),-,?,-,-,-,-[10 µM]
COCc1ccc(C(=O)N2CCCC(C(=O)c3cc(F)ccc3F)C2)s1 (stereo unspecified),.,-,-,-[9.22 µM],.,-[10 µM]
CCCCC/C=C\C\C=C/C=C/C=C/[C@@H](SC[C@H](NC(=O)CC[C@H](N)C(=O)O)C(=O)NCC(=O)O)[C@@H](O)CCCC(=O)O,.,?,.,.,.,-
Cc1csc2nc(CCNS(=O)(=O)c3ccccc3)cn12,.,.,.,.,-,.
COc1ccc(-n2c(CN3CCN(Cc4ccccc4)CC3)nc3ccc([N+](=O)[O-])cc3c2=O)c(OC)c1,.,20µM,?,-,.,-
O=C(c1cnn(C(=O)c2ccccc2)c1)c1ccccc1O,-,2.2µM,-,-,-,-[10 µM]
O=C(/C(=N\Nc1ccccc1)Sc1nnnn1-c1ccccc1)c1ccccc1,-,1.4µM,-,-,-,-[10 µM]
CC(=O)N1CCN(Cc2nc3cc(NC(=O)c4ccc(F)cc4)ccc3n2C)CC1,.,-,-,.,.,.
CC(C)NS(=O)(=O)c1ccc(NC(=S)NC(=O)c2ccc(-c3ccccc3)cc2)cc1,-,11.2µM,-,-,-,-
C=CCOc1ccc(Cl)cc1CNC1CCCC1,.,-,-,-,-,22µM
COc1ccc(Nc2nnc(-c3ccc(C)cc3)c3ccccc23)cc1C(=O)N1CCCCC1,?,?,?,-,?,-[10 µM]
Nc1ccccc1N=Nc1c(S(=O)(=O)O)cc2cc(S(=O)(=O)O)cc(O)c2c1O,-,-[13.5 µM],.,.,.,-[10 µM]
CCN1C(=O)[C@H]2[C@@H]3[C@H](O)C=CC(=O)[C@H]3CC[C@H]2C1=O,.,3.2µM,.,.,.,?
O=C1CSc2ccc(C(=O)Nc3cccc(S(=O)(=O)Nc4ccc(Br)cc4)c3)cc2N1,.,10µM,-,7.94µM,?,-[10 µM]
COc1cc(/C=N/OCC(=O)NC23CC4CC(CC(C4)C2)C3)ccc1OCc1ccccc1,.,22.4µM,-,?,?,-[10 µM]
Cc1ccc(NC(=O)CNC(c2ccccc2)c2ccccc2)c(F)c1,-,-,-,-,-,-[10 µM]
COC(=O)[C@@H]1C[C@H]1[C@@H](NC(=O)OCc1ccccc1)c1ccccc1,.,.,.,.,.,-
COC(=O)C(C)N1C(=O)S/C(=C/c2cc(C)n(-c3ccccn3)c2C)C1=O (stereo unspecified),-,?,-,-[9.22 µM],-,-
SMILES,HPGD inh,ALDH1A1 block,KDM4E inh,HTT aggregate,Lamin A splicing,HTT cytoprotect
CC(Nc1nc(-c2ccc3c(c2)NC(=O)CO3)cs1)c1ccccc1 (stereo unspecified),.,6.31µM,-,?,?,-
O=C1CCSC2(C(=O)N(Cc3ccc(F)cc3)c3ccccc32)N1c1cccc(F)c1 (stereo unspecified),.,.,.,.,-,.
O=C(CSc1nc2ccccc2s1)NC(=O)NCc1ccco1,25µM,32µM,-,-,-,-
Cc1ccc(NC(=O)CC2SC(=O)N(c3ccccc3)C2=O)cc1 (stereo unspecified),-,10µM,-,-,-,-[10 µM]
COc1ccc(-c2cc(=O)oc3cc(OCC(=O)c4cccc([N+](=O)[O-])c4)ccc23)cc1,2.82µM,-,-,-,?,.
CCN(CC(=O)Nc1ccc2c(c1)OCCO2)Cc1cc(=O)oc2c(C)c(C)ccc12,-,16µM,-,-,-,-[10 µM]
CC#CCN1c2ccccc2[C@]23C[C@@H](C(=O)OC)N(S(=O)(=O)c4ccc(Br)cc4)C2=NC(C(=O)OC)=C(C(=O)OC)[C@H]13,-,-[13.5 µM],-[11.4 µM],.,-[9.22 µM],-[10 µM]
CC(=O)c1cccc(N=c2scc(-c3ccc(S(=O)(=O)N4CCOCC4)cc3)n2CCO)c1,-,25µM,-,?,?,.
Cc1nn(Cc2ccc(C(=O)Nc3nc4c(C)cccc4s3)o2)c(C)c1Br,?,-,.,18µM,-,-
CCOC(=O)c1c(C)c(C(=O)NCc2ccc(OC)cc2)c(C)n1C,.,7.9µM,?,-,.,.
O=C(c1ccc2c(c1)C(=O)N(Cc1ccco1)C2=O)N1CCOCC1,-,?,-,-,-,-
COc1ccc(Cc2nnc(NS(=O)(=O)c3ccccc3)s2)cc1,.,?,-,-[9.22 µM],-,-[10 µM]
C=CCNC(=S)NCCCCC1NC(=S)N(CC=C)C1=O (stereo unspecified),-,-,-,-,-,-[10 µM]
CC1CCN(c2nc3ccc(C(=O)N4CCN(Cc5ccccc5)CC4)cc3s2)CC1,14µM,20µM,-,-,?,-
CCOC(=O)N1CCC(NC(=O)CCCN2C(=O)CSc3ncccc32)CC1,-,-,-,-,?,-
NS(=O)(=O)c1cc2c(cc1C(F)(F)F)N[C@H](Cc1ccccc1)NS2(=O)=O,-,-,?,-,?,?
CCn1cc(C(=O)OCC(=O)c2cc(C)n(-c3ccc(OC(F)F)cc3)c2C)c(=O)c2ccc(C)nc21,-,10µM,-,-,-,-[10 µM]
CCOC(=O)CC(=O)CSc1nc(C)nc2c1oc1ccccc12,?,?,?,1.1µM,-,-
O=C(NCCCN1CCOCC1)c1ccc(Cc2nc3ccccc3[nH]2)cc1,-,-,.,.,.,.
O=C(NCC1CCCO1)/C(=C/c1ccccc1)NC(=O)c1ccccc1 (stereo unspecified),.,?,-,-,.,-
COc1ccc2c(c1)C(=O)[C@@H](OC(=O)NCCc1ccc(OC)c(OC)c1)[C@H](c1ccc(OC)c(Br)c1)O2,-,-,-,.,.,-
O=C(N/N=C\c1ccccn1)C1c2ccccc2Oc2ccccc21,.,-,-,-[9.22 µM],-,-[10 µM]
COc1ccc(Cl)cc1NC(=S)N(CCCN1CCOCC1)Cc1cn(C)c2ccccc12,28µM,-,-,?,-,-[10 µM]
CCCN1C(=O)/C(=c2\sc3nc(=O)c(Cc4ccc(C)cc4)nn3c2=O)c2ccccc21,.,6.3µM,-,-,?,-
O=C(NCc1cn2ccsc2n1)c1cccc(C(F)(F)F)c1,-,-,-,-[9.22 µM],-,-
Cc1ccc(-c2nnn(CC(=O)NCCC3=CCCCC3)n2)cc1,-,28µM,-,-,-,-[10 µM]
CC1(C)OC1COc1c2ccoc2cc2oc(=O)ccc12 (stereo unspecified),.,?,31.6µM,-[9.22 µM],-,-[10 µM]
CC(C)N(C(=O)CSc1nnc(Cn2nnc3ccccc32)n1C)C(C)C,-,-,-,-,-,-
CC1CCCN(C(=O)CN2CCN(C(=O)c3ccco3)CC2)C1 (stereo unspecified),-,22µM,-,-,-,-[10 µM]
OC1CC2CC[C@H](C1)N2CCCN1c2ccccc2Sc2ccc(Cl)cc21 (stereo partly specified),-,-[13.5 µM],.,.,.,-[10 µM]
